Test results taken from PubChem BioAssay (EPA / NIEHS).
Where “and” joins values, the source holds several entries; their conditions need not be identical. Equal values may be shown once. Results filed as inconclusive are left out. Where a structure was tested more than once in an assay, its records may differ in their call. Calls of active or inactive are those of the source. How the source made its calls, unless noted: active means hit-call score of the fitted dose curve at least 0.9, where 1 is the maximum; inactive means score below 0.9.

How the values were obtained:
[1] = read-out: solute carrier (SLC22A1), SLC22A1 (gene 6580); experiment: LTEA_HepaRG_SLC22A1: Life Technologies and Expression Analysis (LTEA) Assay for solute carrier (SLC22A1) using HepaRG (AID 2283524); conditions: mRNA level, 48 h; actives raise or lower the signal
How it was run: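 HepaRG (human liver line), 48 h dosing in serum-free induction medium; 8 conc., half-log down from 100 uM, 0.5% DMSO vehicle, duplicates. Endpoint: SLC22A1 mRNA, qRT-PCR, housekeeping-normalized; gain/loss fit vs DMSO.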

[2] = read-out: Pyruvate Dehydrogenase Kinase 4 (PDK4), PDK4 (gene 5166); experiment: LTEA_HepaRG_PDK4: Life Technologies and Expression Analysis (LTEA) Assay for Pyruvate Dehydrogenase Kinase 4 (PDK4) using HepaRG (AID 2283525); conditions: mRNA level, 48 h; actives raise or lower the signal
How it was run: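 In this multiplexed human HepaRG expression assay, cells are treated 48 h with test chemicals across an eight-point range starting at 100 uM. PDK4 mRNA changes, normalized to ACTB/GAPDH/POLR2A, are fitted in both directions relative to vehicle.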

[3] = read-out: Nuclear factor erythroid 2-related factor 2 (Homo sapiens) (UniProt Q16236); experiment: LTEA_HepaRG_NFE2L2: Life Technologies and Expression Analysis (LTEA) Assay for Nuclear factor erythroid 2-related factor 2 (NFE2L2) Transcription Factor using HepaRG (AID 2283527); conditions: mRNA level, 48 h; actives raise or lower the signal;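 on outcome: TaqMan qRT-PCR transcript level normalised to ACTB GAPDH and POLR2A housekeeping genes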
How it was run: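 Transcript level of NFE2L2 is the read-out, measured by microfluidic TaqMan qRT-PCR and normalized to three housekeeping genes. Human HepaRG cultures received test chemical for 48 h at up to 100 uM in half-log steps. Gain or loss of signal is fitted relative to 0.5% DMSO.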

[4] = read-out: Signal transducer and activator of transcription 3 (Homo sapiens) (UniProt P40763); experiment: LTEA_HepaRG_STAT3: Life Technologies and Expression Analysis (LTEA) Assay for Signal transducer and activator of transcription (STAT3) using HepaRG (AID 2283529); conditions: mRNA level, 48 h; actives raise or lower the signal
How it was run: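 Read-out is STAT3 mRNA level by qRT-PCR, normalized to three housekeeping genes, in human HepaRG liver cells treated for 48 h. Concentrations ran from 100 uM downward in half-log steps; curves were fitted for gain or loss relative to 0.5% DMSO.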

[5] = read-out: solute carrier (SLCO1B1), SLCO1B1 (gene 10599); experiment: LTEA_HepaRG_SLCO1B1: Life Technologies and Expression Analysis (LTEA) Assay for solute carrier (SLCO1B1) using HepaRG (AID 2283530); conditions: mRNA level, 48 h; actives raise or lower the signal
How it was run: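 Differentiated human HepaRG cells, plated 48 h, switched to serum-free induction medium and exposed in duplicate for 48 h to 8 half-log concentrations (top 100 uM) in 0.5% DMSO. SLCO1B1 mRNA by TaqMan qRT-PCR, normalized to ACTB/GAPDH/POLR2A.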

[6] = read-out: sulfotransferase 2A1 (SULT2A1), SULT2A1 (gene 6822); experiment: LTEA_HepaRG_SULT2A1: Life Technologies and Expression Analysis (LTEA) Assay for sulfotransferase 2A1 (SULT2A1) using HepaRG (AID 2283531); conditions: mRNA level, 48 h; actives raise or lower the signal
How it was run: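 Differentiated human HepaRG cells in serum-free induction medium were exposed for 48 h to eight half-log concentrations (top 100 uM, 0.5% DMSO). SULT2A1 mRNA was measured by qRT-PCR, normalized to ACTB, GAPDH and POLR2A, and fitted bidirectionally against DMSO.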

[7] = read-out: Transforming Growth Factor (TGFA), TGFA (gene 7039); experiment: LTEA_HepaRG_TGFA: Life Technologies and Expression Analysis (LTEA) Assay for Transforming Growth Factor (TGFA) using HepaRG (AID 2283532); conditions: mRNA level, 48 h; actives raise or lower the signal
How it was run: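 HepaRG (human liver line), 48 h exposure, 8 conc. half-log down from 100 uM, 0.5% DMSO vehicle, duplicates; serum-free induction medium. TGFA mRNA by TaqMan qRT-PCR, ACTB/GAPDH/POLR2A normalization; gain/loss fit vs DMSO.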

[8] = read-out: Transforming Growth Factor (TGFB1), TGFB1 (gene 7040); experiment: LTEA_HepaRG_TGFB1: Life Technologies and Expression Analysis (LTEA) Assay for Transforming Growth Factor (TGFB1) Transporter using HepaRG (AID 2283533); conditions: mRNA level, 48 h; actives raise or lower the signal
How it was run: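 Differentiated human HepaRG cells in serum-free induction medium were exposed in duplicate for 48 h to eight concentrations (top 100 uM, half-log steps, 0.5% DMSO). TGFB1 mRNA was quantified by qRT-PCR, normalized to ACTB, GAPDH, POLR2A, and fitted bidirectionally against DMSO.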

TIMP1, TIMP1 (gene 7076) = experiment: LTEA_HepaRG_TIMP1: Life Technologies and Expression Analysis (LTEA) Assay for TIMP1 using HepaRG (AID 2283534); conditions: mRNA level, 48 h; actives raise or lower the signal;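 further: TaqMan qRT-PCR signal normalized to ACTB GAPDH and POLR2A housekeeping genes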
How it was run: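 Differentiated human HepaRG cells in serum-free induction medium were exposed 48 h to chemicals (8 half-log concentrations, top 100 uM, 0.5% DMSO). TIMP1 mRNA was quantified by TaqMan qRT-PCR, normalized to ACTB/GAPDH/POLR2A; bidirectional fit versus DMSO.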

[9] = read-out: Tumor necrosis factor receptor 1 (TNFRSF1A), TNFRSF1A (gene 7132); experiment: LTEA_HepaRG_TNFRSF1A: Life Technologies and Expression Analysis (LTEA) Assay for Tumor necrosis factor receptor 1 (TNFRSF1A) using HepaRG (AID 2283535); conditions: mRNA level, 48 h; actives raise or lower the signal
How it was run: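 Differentiated human HepaRG cells were exposed in duplicate for 48 h in serum-free induction medium to eight concentrations (top 100 uM, half-log steps, 0.5% DMSO). TNFRSF1A mRNA was quantified by qRT-PCR, normalized to ACTB, GAPDH and POLR2A, then fitted bidirectionally against DMSO.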

[10] = read-out: Thyroid Hormone Responsive (THRSP), THRSP (gene 7069); experiment: LTEA_HepaRG_THRSP: Life Technologies and Expression Analysis (LTEA) Assay for Thyroid Hormone Responsive (THRSP) using HepaRG (AID 2283536); conditions: mRNA level, 48 h; actives raise or lower the signal
How it was run: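 mRNA induction or loss relative to 0.5% DMSO vehicle was fitted bidirectionally across an eight-point curve whose highest exposure was 100 uM. Human HepaRG liver cells received chemicals in duplicate over 48 h before RNA extraction.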

[11] = read-out: UDP glucuronosyltransferase (UGT1A1), UGT1A1 (gene 54658); experiment: LTEA_HepaRG_UGT1A1: Life Technologies and Expression Analysis (LTEA) Assay for UDP glucuronosyltransferase (UGT1A1) using HepaRG (AID 2283538); conditions: mRNA level, 48 h; actives raise or lower the signal
How it was run: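 Readout is UGT1A1 transcript level by qRT-PCR, normalized to three housekeeping genes, after 48 h chemical treatment of HepaRG cells. Concentrations ran from 100 uM down in half-log steps with 0.5% DMSO, and gain or loss relative to DMSO was fitted.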

[12] = read-out: UDP glucuronosyltransferase (UGT1A6), UGT1A6 (gene 54578); experiment: LTEA_HepaRG_UGT1A6: Life Technologies and Expression Analysis (LTEA) Assay for UDP glucuronosyltransferase (UGT1A6) using HepaRG (AID 2283539); conditions: mRNA level, 48 h; actives raise or lower the signal
How it was run: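 Human HepaRG cells were dosed for 48 h in serum-free induction medium with 0.5% DMSO vehicle, eight-point half-log series from 100 uM, in duplicate. UGT1A6 mRNA was measured by qRT-PCR, normalized to ACTB, GAPDH, POLR2A, and fitted bidirectionally against DMSO.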

[13] = read-out: X-box binding protein 1 (XBP1), XBP1 (gene 7494); experiment: LTEA_HepaRG_XBP1: Life Technologies and Expression Analysis (LTEA) Assay for X-box binding protein 1 (XBP1) using HepaRG (AID 2283540); conditions: mRNA level, 48 h; actives raise or lower the signal
How it was run: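 Differentiated human HepaRG cells in serum-free induction medium were exposed in duplicate for 48 h to eight half-log concentrations up to 100 uM in 0.5% DMSO. XBP1 mRNA was quantified by qRT-PCR, normalised to ACTB, GAPDH and POLR2A, with bidirectional fitting against DMSO.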

[14] = LTEA_HepaRG_LDH_cytotoxicity: Cytotoxicity Assessment in the Life Technologies and Expression Analysis (LTEA) Assay (AID 2283563; active means hit-call score of the fitted dose curve at least 0.9, where 1 is the maximum;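 on AC50: LDH activity released into spent culture medium as a marker of cell death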)
How it was run: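 Differentiated human HepaRG cells, plated 48 h beforehand, were switched to serum-free induction medium and exposed for 48 h to eight half-log concentrations (top 100 uM) in 0.5% DMSO. LDH was measured in spent medium; activity was fitted relative to DMSO vehicle.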

[15] = ATG_XTT_Cytotoxicity: Cytotoxicity Assessment in the Attagene TRANS-FACTORIAL HepG2 Assay (AID 2283584; active means hit-call score of the fitted dose curve at least 0.9, where 1 is the maximum;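 on AC50: cells exposed to compound for 24 h before reading; active means loss of viability signal versus DMSO baseline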)
How it was run: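 HepG2 human liver cells, transiently transfected with multiple GAL4-UAS reporter units, were dosed and read at 24 h by XTT as cell number. Loss of signal was fitted relative to DMSO negative control baseline.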

[16] = biological target: Cellular tumor antigen p53 (Homo sapiens) (UniProt P04637); experiment: TOX21_p53_BLA_p2_ratio: Tox21 HCT-116 p53 Agonism Beta-lactamase Assay, Ratio, Phase 2 (AID 2283592; active means hit-call score of the fitted dose curve at least 0.9, where 1 is the maximum)
Chain of Cellular tumor antigen p53 (Homo sapiens) (P04637 whole entry, looked up): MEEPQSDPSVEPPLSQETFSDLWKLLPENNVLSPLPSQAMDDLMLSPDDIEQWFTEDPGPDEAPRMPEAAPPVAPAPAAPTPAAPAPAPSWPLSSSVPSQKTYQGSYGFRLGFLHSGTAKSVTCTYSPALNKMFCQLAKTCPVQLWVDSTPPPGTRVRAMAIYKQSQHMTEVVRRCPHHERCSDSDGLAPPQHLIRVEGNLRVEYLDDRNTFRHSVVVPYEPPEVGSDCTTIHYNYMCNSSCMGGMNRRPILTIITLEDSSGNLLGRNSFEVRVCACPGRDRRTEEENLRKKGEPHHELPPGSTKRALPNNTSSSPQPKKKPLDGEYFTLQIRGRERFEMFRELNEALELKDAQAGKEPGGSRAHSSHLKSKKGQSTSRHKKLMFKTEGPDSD
How it was run: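 HCT116 cells carrying a p53-responsive beta-lactamase reporter were plated, incubated 5 h at 37C, then dosed with compounds in DMSO (217-fold dilution) for 16 h. CCF4-AM substrate was added for 2 h at room temperature; the 460/530 nm emission ratio gave gain-of-signal activity relative to DMSO.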

Chain of Nuclear factor erythroid 2-related factor 2 (Homo sapiens) (Q16236 whole entry, looked up): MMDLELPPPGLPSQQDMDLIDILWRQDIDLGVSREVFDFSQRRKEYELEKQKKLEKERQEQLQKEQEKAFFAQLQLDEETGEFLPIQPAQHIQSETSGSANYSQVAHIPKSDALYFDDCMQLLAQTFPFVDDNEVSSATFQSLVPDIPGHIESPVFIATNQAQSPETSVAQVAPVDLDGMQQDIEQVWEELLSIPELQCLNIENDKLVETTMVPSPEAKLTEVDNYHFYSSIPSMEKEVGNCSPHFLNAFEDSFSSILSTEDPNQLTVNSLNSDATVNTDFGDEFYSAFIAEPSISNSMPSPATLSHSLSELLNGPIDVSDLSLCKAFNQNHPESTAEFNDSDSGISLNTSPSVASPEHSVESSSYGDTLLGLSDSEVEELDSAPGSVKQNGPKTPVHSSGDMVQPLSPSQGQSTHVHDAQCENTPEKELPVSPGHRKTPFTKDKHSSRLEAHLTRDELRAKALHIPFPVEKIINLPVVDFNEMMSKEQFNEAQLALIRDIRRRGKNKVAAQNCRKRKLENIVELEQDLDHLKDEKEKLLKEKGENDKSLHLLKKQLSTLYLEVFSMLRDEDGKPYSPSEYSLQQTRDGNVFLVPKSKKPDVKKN
Chain of Signal transducer and activator of transcription 3 (Homo sapiens) (P40763 whole entry, looked up): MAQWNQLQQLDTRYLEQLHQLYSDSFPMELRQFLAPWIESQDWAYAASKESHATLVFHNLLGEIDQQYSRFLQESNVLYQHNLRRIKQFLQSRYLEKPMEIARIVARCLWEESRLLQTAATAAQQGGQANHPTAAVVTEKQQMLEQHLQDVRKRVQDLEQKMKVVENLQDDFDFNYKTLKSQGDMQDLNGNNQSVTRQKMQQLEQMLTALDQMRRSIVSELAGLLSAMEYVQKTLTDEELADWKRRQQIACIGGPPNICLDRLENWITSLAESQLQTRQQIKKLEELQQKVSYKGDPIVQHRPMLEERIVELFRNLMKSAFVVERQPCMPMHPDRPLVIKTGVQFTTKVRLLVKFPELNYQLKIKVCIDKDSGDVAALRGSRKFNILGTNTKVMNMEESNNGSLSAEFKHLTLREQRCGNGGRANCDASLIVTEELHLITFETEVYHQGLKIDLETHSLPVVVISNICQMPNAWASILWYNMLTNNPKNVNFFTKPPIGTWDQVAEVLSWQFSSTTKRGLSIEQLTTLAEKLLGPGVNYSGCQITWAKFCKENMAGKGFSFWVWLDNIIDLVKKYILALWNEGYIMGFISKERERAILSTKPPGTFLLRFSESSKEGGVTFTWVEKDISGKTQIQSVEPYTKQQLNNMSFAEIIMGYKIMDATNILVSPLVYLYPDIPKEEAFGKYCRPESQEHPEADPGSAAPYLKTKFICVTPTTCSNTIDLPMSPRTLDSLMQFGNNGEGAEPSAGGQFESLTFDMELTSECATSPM

SMILES: O=S(=O)(O)C(F)(F)C(F)(F)C(F)(F)C(F)(F)C(F)(F)C(F)(F)C(F)(F)C(F)(F)F
- AC50 [1]: 90.2 µM (active) and 89.8 µM (active) and 83.1 µM (active)
- outcome [1]: inactive
- AC50 [2]: 27 µM (active) [middle of 4 runs]
- AC50 [3]: 58 µM (active)
- outcome [3]: inactive
- outcome [4]: inactive
- AC50 [5]: 93.1 µM (active) and 79 µM (active) and 77.6 µM (active)
- outcome [5]: inactive
- AC50 [6]: 7.51 µM (active) and 83 µM (active) and 85.1 µM (active)
- outcome [6]: inactive
- AC50 [7]: 50 µM (active) and 16.7 µM (active) and 48 µM (active)
- AC50 [8]: 48 µM (active)
- outcome [8]: inactive
- outcome (TIMP1, TIMP1 (gene 7076)): inactive
- outcome [9]: inactive
- AC50 [10]: 34.2 µM (active) and 45.8 µM (active) and 60 µM (active)
- outcome [10]: inactive
- AC50 [11]: 12.9 µM (active) and 11.5 µM (active) and 11.9 µM (active)
- AC50 [12]: 89.2 µM (active) and 47 µM (active)
- outcome [12]: inactive
- outcome [13]: inactive
- AC50 [14]: 75.8 µM (active) and 79.2 µM (active) and 75.4 µM (active)
- outcome [14]: inactive
- AC50 [15]: 151 µM (active) and 157 µM (active)
- outcome [15]: inactive
- outcome [16]: inactive

SMILES: CC(C)(C)C(O)C(Oc1ccc(Cl)cc1)n1cncn1 (stereo not given)
- outcome [1]: inactive
- outcome [2]: inactive
- AC50 [3]: 9.92 µM (active)
- outcome [3]: inactive
- outcome [4]: inactive
- outcome [5]: inactive
- outcome [6]: inactive
- outcome [7]: inactive
- outcome [8]: inactive
- outcome (TIMP1, TIMP1 (gene 7076)): inactive
- outcome [9]: inactive
- AC50 [10]: 35.3 µM (active) and 36 µM (active) and 27.9 µM (active)
- AC50 [11]: 3.12 µM (active) and 2.49 µM (active) and 3.05 µM (active)
- AC50 [12]: 381 nM (active)
- outcome [12]: inactive
- outcome [13]: inactive
- outcome [14]: inactive
- outcome [15]: inactive
- outcome [16]: inactive
